# Test results from PubChem BioAssay (NCATS).
# “And” between values parts separate entries of the source, which are not always exact repeats. Equal values may be shown once. Results filed as inconclusive are left out. A call without a number means that no potency is given here. Unmarked numbers belong to inactive results. The source made the active and inactive calls. Unless noted, calls follow the shape of the dose curve; as a rule, active = well fitted curve in the direction sought with a large enough effect; inconclusive = small, poorly fitted or top-dose-only effect, or another doubt; inactive = no such curve, though single readings can be large; an effect the other way counts as inactive or inconclusive.
# Legend:
# [1] = molecular target: Cellular tumor antigen p53 (Homo sapiens) (UniProt P04637); test: Primary qHTS for small molecule compounds that upregulate eGFP-tagged delta133p53alpha (in N-terminal) cells. (AID 2060322); settings: NCI-H358 eGFP-delta133p53alpha fluorescence, 24 h; activation: active compounds read high; also: nearly all actives have a fitted effect of over 75% in size
# Cellular tumor antigen p53 (Homo sapiens), sequence (P04637 whole entry, looked up): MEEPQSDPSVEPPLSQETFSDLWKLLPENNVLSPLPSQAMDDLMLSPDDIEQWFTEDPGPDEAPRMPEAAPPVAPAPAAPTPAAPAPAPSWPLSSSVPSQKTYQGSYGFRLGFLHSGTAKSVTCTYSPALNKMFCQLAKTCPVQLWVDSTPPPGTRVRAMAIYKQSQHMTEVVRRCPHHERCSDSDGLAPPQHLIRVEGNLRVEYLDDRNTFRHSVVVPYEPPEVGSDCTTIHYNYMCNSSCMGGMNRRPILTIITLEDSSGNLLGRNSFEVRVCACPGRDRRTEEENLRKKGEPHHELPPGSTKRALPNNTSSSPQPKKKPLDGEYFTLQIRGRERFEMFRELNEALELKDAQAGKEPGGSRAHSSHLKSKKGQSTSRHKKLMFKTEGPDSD
# Method in brief: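 NCI-H358 cells pre-induced 24 h with 10 ng/ml doxycycline to express N-terminal eGFP-delta133p53alpha, then dosed 24 h at 37C without doxycycline; fixed, Hoechst-stained, GFP intensity by laser scanning cytometry, normalized to DMSO (0%) and 57.5 uM 5-azacytidine (100%).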
# [2] = molecular target: Cellular tumor antigen p53 (Homo sapiens) (UniProt P04637); test: Primary qHTS for small molecule compounds that upregulate eGFP-tagged delta133p53alpha (in C-terminal) cells. (AID 2060324); settings: NCI-H358 delta133p53alpha-eGFP (C-terminal tag), GFP fluorescence imaging, 24 h; series mostly up to 57.5 µM; also: potency is read from the fitted curve at half-maximal effect
# Method in brief: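 NCI-H358 cells pre-induced 24 h with 100 ng/ml doxycycline to express delta133p53alpha-eGFP, then dosed in doxycycline-free medium for 24 h at 37C. Fixed, Hoechst-stained; GFP intensity by laser scanning cytometry, normalized to DMSO wells.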
# [3] = molecular target: Aldehyde dehydrogenase, mitochondrial (Homo sapiens) (UniProt P05091); test: qHTS for Inhibitors of the Aldehyde Dehydrogenase Family (ALDH2) Validation screens (AID 2061302; active = well fitted inhibition curve with a large enough effect; title and protocol of this record describe different tests; also: potency is read from the fitted curve at half-maximal effect); settings: ALDH inhibition qHTS; series mostly up to 42.6 µM
# [4] = molecular target: Aldehyde dehydrogenase, mitochondrial (Homo sapiens) (UniProt P05091); test: qHTS for Inhibitors of the Aldehyde Dehydrogenase Family (ALDH2) Confirmatory screens (AID 2061303; active = well fitted inhibition curve with a large enough effect; title and protocol of this record describe different tests; also: nearly all actives have a fitted effect of over 45% in size; also: potency is read from the fitted curve at half-maximal effect); settings: ALDH inhibition qHTS; series mostly up to 45.4 µM
# [5] = qHTS for Inhibitors of the Aldehyde Dehydrogenase Family (ALDH1A2, ALDH1A3, ALDH2, ALDH3A1) (AID 2061307); settings: ALDH inhibition qHTS; series mostly up to 50.3 µM; also: nearly all actives have a fitted effect of over 50% in size; as to potency: test system not described further here; potency is read from the fitted curve at half-maximal effect
# [6] = molecular target: Aldehyde dehydrogenase 1A1 (Homo sapiens) (UniProt P00352); test: qHTS for Inhibitors of the Aldehyde Dehydrogenase Family (ALDH1A1) Confirmatory screens (AID 2061316); settings: ALDH inhibition qHTS; series mostly up to 47.3 µM; also: nearly all actives have a fitted effect of over 65% in size; also: potency is read from the fitted curve at half-maximal effect
# [7] = molecular target: Aldehyde dehydrogenase, mitochondrial (Homo sapiens) (UniProt P05091); test: qHTS for Inhibitors of the Aldehyde Dehydrogenase Family (ALDH2) Primary screen (AID 2061308); settings: ALDH2 enzyme inhibition qHTS, 1536-well; series mostly up to 56 µM; also: nearly all actives have a fitted effect of over 55% in size
# [8] = molecular target: Retinaldehyde dehydrogenase 3 (Homo sapiens) (UniProt P47895); test: qHTS for Inhibitors of the Aldehyde Dehydrogenase Family (ALDH1A3) Validation screen (AID 2061312); settings: ALDH1A3 enzyme inhibition qHTS validation, fluorescence; series mostly up to 84.7 µM; also: nearly all actives have a fitted effect of over 45% in size
# [9] = molecular target: Retinaldehyde dehydrogenase 3 (Homo sapiens) (UniProt P47895); test: qHTS for Inhibitors of the Aldehyde Dehydrogenase Family (ALDH1A3) Primary screen (AID 2061315); settings: ALDH inhibition qHTS; series mostly up to 56 µM
# [10] = molecular target: Retinaldehyde dehydrogenase 3 (Homo sapiens) (UniProt P47895); test: qHTS for Inhibitors of the Aldehyde Dehydrogenase Family (ALDH1A3) Confirmatory screens (AID 2061311); settings: ALDH inhibition qHTS; series mostly up to 46 µM; also: nearly all actives have a fitted effect of over 60% in size; also: potency is read from the fitted curve at half-maximal effect
# [11] = BET inhibitor-based combinations targeting novel dependencies in MECOM-rearranged (r) AML: UCSD-AML1 cell line (AID 2202235); settings: UCSD-AML1 AML cells viability, CellTiter-Glo, 48 h; series mostly up to 46 µM; also: nearly all actives have a fitted effect of over 40% in size
# Method in brief: (§1)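 Seeding density was 500 cells/well, and drug exposure lasted 48 hr under standard culture conditions. Read-out used CellTiter-Glo reagent with a 15 min room-temperature incubation before luminescence measurement; AUC and Z-AUC summarize the normalized responses.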
# [12] = molecular target: Retinal dehydrogenase 2 (Homo sapiens) (UniProt O94788); test: qHTS for Inhibitors of the Aldehyde Dehydrogenase Family (ALDH1A2) Confirmation screens (AID 2061314); settings: ALDH1A2 enzyme inhibition qHTS confirmation; series mostly up to 45.9 µM; also: nearly all actives have a fitted effect of over 65% in size; also: potency is read from the fitted curve at half-maximal effect
# [13] = BET inhibitor-based combinations targeting novel dependencies in MECOM-rearranged (r) AML: OCI-AML3 cell line (AID 2202232); settings: CellTiter-Glo luminescence, 48 h; Potency: OCI-AML3 viability; series mostly up to 46 µM; also: nearly all actives have a fitted effect of over 35% in size; also: potency is read from the fitted curve at half-maximal effect
# Method in brief: (§2)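 Readout: CellTiter-Glo luminescence. Exposure: 48 h, 11 concentrations, 500 cells/well. Metric: AUC and within-line Z-AUC after DMSO/empty-well normalization.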
# [14] = BET inhibitor-based combinations targeting novel dependencies in MECOM-rearranged (r) AML: AML-191 cell line (AID 2202236; also: nearly all actives have a fitted effect of over 35% in size; also: potency is read from the fitted curve at half-maximal effect); settings: AML-191 viability, CellTiter-Glo luminescence, 48 h; series mostly up to 46 µM
# Method in brief: as §2
# [15] = BET inhibitor-based combinations targeting novel dependencies in MECOM-rearranged (r) AML: SET-2 cell line (AID 2202231); settings: SET-2 AML cells viability, CellTiter-Glo luminescence, 48 h; viability: active compounds read low, concentration not given here; also: nearly all actives have a fitted effect of over 35% in size
# Method in brief: as §2
# [16] = BET inhibitor-based combinations targeting novel dependencies in MECOM-rearranged (r) AML: MV-4-11 cell line (AID 2202233); settings: MV-4-11 AML viability, CellTiter-Glo luminescence, 48 h; series mostly up to 46 µM; also: nearly all actives have a fitted effect of over 45% in size
# Method in brief: as §1
# [17] = BET inhibitor-based combinations targeting novel dependencies in MECOM-rearranged (r) AML: HNT-34 cell line (AID 2202234); settings: HNT-34 AML viability, CellTiter-Glo luminescence, 48 h; series mostly up to 46 µM; also: nearly all actives have a fitted effect of over 35% in size
# Method in brief: as §1
# [18] = BET inhibitor-based combinations targeting novel dependencies in MECOM-rearranged (r) AML: AML-194 cell line (AID 2202237; also: nearly all actives have a fitted effect of over 40% in size); settings: AML-194 (MECOM-r AML) viability, CellTiter-Glo, 48 h; series mostly up to 46 µM
# Method in brief: as §2
structure (smiles),measurement,setting,value
NC(=S)c1ccc[n+]([C@@H]2O[C@@H](COP(=O)([O-])OP(=O)(O)OC[C@H]3O[C@@H](n4cnc5c(N)ncnc54)[C@H](OP(=O)(O)O)[C@@H]3O)C(O)C2O)c1 (some centres undefined),activation,[1],-2.21%
same,Potency,[2],inactive
same,Potency,[3],inactive
same,Potency,[4],inactive
same,Potency,[5],20.1 µM (active)
same,Potency,[6],25.2 µM (active)
CNS(=O)(=O)CCc1ccc2[nH]cc(C3CCN(C)CC3)c2c1,activation,[1],13.4% [middle of 4 runs]
same,Potency,[2],inactive
same,Potency,[3],inactive
same,Potency,[7],inactive
same,Potency,[8],inactive
same,Potency,[9],inactive
O=C(Nc1ccc2[nH]ncc2c1)C1CCC1,activation,[1],-2.43% and 6.33%
same,Potency,[2],inactive
same,Potency,[3],inactive
same,Potency,[7],inactive
same,Potency,[8],inactive
same,Potency,[9],inactive
Cc1cn[nH]c1,activation,[1],25.4% and 16.2% and -25.1%
same,Potency,[2],inactive
same,Potency,[3],inactive
same,Potency,[4],inactive
same,Potency,[10],inactive
same,Potency,[6],inactive
same,Potency,[11],inactive
NC(=O)c1cc[n+](CC2=C(C(=O)O)N3C(=O)[C@@H](NC(=O)[C@@H](c4ccccc4)S(=O)(=O)[O-])[C@H]3SC2)cc1,activation,[1],-28.8%
same,Potency,[2],inactive
same,Potency,[3],inactive
same,Potency,[5],inactive
same,Potency,[10],inactive
same,Potency,[12],inactive
CCNc1nc2c(ncn2[C@H]2C[C@H](O)[C@@H](CO)O2)c(=O)[nH]1,activation,[1],9.4% and 5.67%
same,Potency,[2],inactive
same,Potency,[3],inactive
same,Potency,[7],inactive
same,Potency,[8],inactive
same,Potency,[9],inactive
CCN(CC)CCCCNc1ncc2cc(-c3c(Cl)cccc3Cl)c(NC(=O)NC(C)(C)C)nc2n1,activation,[1],-67.6% and 10%
same,Potency,[2],inactive
same,Potency,[3],inactive
same,Potency,[7],inactive
same,Potency,[8],inactive
same,Potency,[9],inactive
Cc1scc2c1N(C(=O)CN1CCN(C)CC1)c1ccccc1NC2=O,activation,[1],-13.4% and -3.34%
same,Potency,[2],inactive
same,Potency,[3],inactive
same,Potency,[4],inactive
same,Potency,[5],inactive
same,Potency,[10],inactive
same,Potency,[12],inactive
CCCCCCN(CCCCCC)C(=O)Cc1c(-c2ccc(F)cc2)[nH]c2ccccc12,activation,[1],-10.8%
same,Potency,[2],inactive
same,Potency,[3],10 µM (active)
same,Potency,[4],inactive
same,Potency,[5],inactive
same,Potency,[10],inactive
same,Potency,[12],inactive
same,Potency,[6],inactive
CC1=C(C)C(=O)C(CCCCC#CCCCC#CCO)=C(C)C1=O,activation,[1],18.6% and 0.426%
same,Potency,[2],inactive
same,Potency,[3],5.01 µM (active)
same,Potency,[4],4.49 µM (active)
same,Potency,[5],7.12 µM (active)
same,Potency,[10],0.504 µM (active)
same,Potency,[6],1.27 µM (active)
Cc1cc(O)c2c(c1)C(=O)c1cc(O)cc(O)c1C2=O,activation,[1],-1.13% and -38%
same,Potency,[2],26.9 µM (active)
same,Potency,[3],3.16 µM (active)
same,Potency,[4],0.712 µM (active)
same,Potency,[10],11.3 µM (active)
same,Potency,[12],6.34 µM (active)
same,Potency,[6],2.52 µM (active)
same,Potency,[13],9.34 µM (active)
same,Potency,[11],inactive
same,Potency,[14],16.6 µM (active)
N[C@@H](Cn1ccc(=O)c(O)c1)C(=O)O,activation,[1],-3.82% and -8.28%
same,Potency,[2],inactive
same,Potency,[3],inactive
same,"activity change, negative = inhibition",[7],3.38% [at 5.59 µM]
same,Potency,[8],inactive
same,"activity change, negative = inhibition",[9],6.23% [at 5.59 µM]
O=NN(CCCl)C(=O)NCCCl,activation,[1],-1.09% and 45.2%
same,Potency,[2],inactive
same,Potency,[3],inactive
same,Potency,[4],15.8 µM (active)
same,Potency,[10],12.7 µM (active)
same,Potency,[6],22.5 µM (active)
same,viability,[15],104%
same,Potency,[13],inactive
same,Potency,[16],inactive
same,Potency,[17],inactive
same,Potency,[11],inactive
same,Potency,[14],inactive
same,Potency,[18],inactive
c1ccc(C(NCCNC(c2ccccc2)c2ccccc2)c2ccccc2)cc1,activation,[1],-16.9%
same,Potency,[2],inactive
same,Potency,[3],inactive
same,Potency,[4],inactive
same,Potency,[5],inactive
same,Potency,[10],inactive
same,Potency,[12],inactive
same,Potency,[6],inactive
O=C(O)c1cc(=O)c2c(Cl)cc(Cl)cc2[nH]1,activation,[1],-19.2%
same,Potency,[2],inactive
same,Potency,[3],inactive
same,Potency,[5],inactive
same,Potency,[6],inactive
Cc1cc(Cn2cnc3c2C[C@@H](C(=O)O)N(C(=O)C(c2ccccc2)c2ccccc2)C3)ccc1N,activation,[1],-13.9%
same,Potency,[2],inactive
same,Potency,[3],inactive
same,Potency,[4],inactive
same,Potency,[12],inactive
O=c1c2ccccc2nc2n1CCc1c-2[nH]c2ccccc12,activation,[1],-0.328% and 11% and -19%
same,Potency,[2],inactive
same,Potency,[3],inactive
same,Potency,[7],inactive
same,Potency,[8],inactive
same,Potency,[9],inactive
Oc1ccc(Cn2cc[nH]c2=S)cc1,activation,[1],-47.8%
same,Potency,[2],inactive
same,Potency,[3],inactive
same,Potency,[4],inactive
same,Potency,[12],inactive
N.N.N.N.N.N.N.N.N.N.N.N.N.N.O.O.[Ru+4].[Ru+5].[Ru+5],activation,[1],4.58%
same,Potency,[2],inactive
same,Potency,[3],inactive
same,Potency,[4],inactive
same,Potency,[5],inactive
same,Potency,[6],inactive
